In PubChem BioAssay AID720541 (National Center for Advancing Translational Sciences (NCATS), 2013) one finds Potency data, which are given here for 96 molecules.

Screen size: about 1,300 compounds; about 420 (32%) were called active. About 32% were inconclusive and are not listed. Calls come from the whole dose curve; as a rule, active = well fitted inhibition curve with a large enough effect; inconclusive = small, poorly fitted or top-dose-only effect; inactive = no such curve, though single readings can be large or run the other way. The list shows a part of the results. Entries that show only a call come without a potency.
Potency is the fitted concentration of half-maximal effect.

The target in the experiment is C-terminal-binding protein 1 (Homo sapiens) (UniProt Q13363). Description: qHTS for Inhibitors of the Phosphatase Activity of Eya2: Carboxyl-terminal binding protein (CtBP) Counterscreen for Cherry-picked Compounds. Note: nearly all actives have a fitted effect of over 65% in size. Conditions: purified protein-protein binding, AlphaScreen, 3 h; series mostly up to 46.1 µM. An outline of the steps:
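AlphaScreen using 25 nM GST-E1A with 25 nM CtBP-6xHIS; compounds at 2.5 nM–46 uM final, 2 h at room temperature, then donor/acceptor beads (20 ug/mL) for 1 h in the dark. Signal normalized to E1A peptide inhibitor (maximum inhibition) and DMSO.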
(In general: Quantitative high-throughput screening tests each substance at several concentrations.)
For the molecule `COCc1cc(O)c(O)c(O)c1-c1c(COC)cc(O)c(O)c1O`, the Potency entry is “inactive”. As for `CN(C)Cc1ccccc1Sc1cccc2ccccc12`, the Potency result is “inactive”.

As to `O=c1cc(-c2ccccc2Cl)oc2c(NS(=O)(=O)c3ccccc3OC(F)(F)F)ccc(O)c12`, the Potency result is “inactive”. Regarding `O=C(O)c1ccccc1-c1ccccc1C(=O)Nc1ccc2oc(=O)c3ccccc3c2c1`, the Potency was 12 µM (active). Then `COc1ccc(CN(CCN(C)C)c2ccccn2)cc1`, with “inactive”; and `Cc1ccc(Nc2nc(N)nc(CSc3nnc(C)s3)n2)cc1`, with “inactive”; and `Cc1cc(NC(=O)c2cccc(N3C(=O)CCC3=O)c2)no1`, with “inactive”. For the molecule `O=C(c1cccs1)N1CCC(c2nc3c(nnn3Cc3cccc(Cl)c3)c(=O)[nH]2)CC1`, the Potency was 12 µM (active). Then `CCOC(=O)C1CCN(C2=C(NS(=O)(=O)c3ccc(Br)cc3)C(=O)c3ccccc3C2=O)CC1`, with 5.36 µM (active); and `Cc1ccc(OCC(=O)Nc2ccccc2N2CCCC2)c(C)c1`, with “inactive”. Regarding `Cc1cc(/C=C2\C(=N)N3N=C(CC(=O)N4CCOCC4)SC3=NC2=O)c(C)n1Cc1ccccc1`, the Potency entry was “inactive”. For the molecule `O=c1cc(CSc2ccc(Cl)cc2)nc(-c2ccccn2)[nH]1`, the Potency was 2.13 µM (active). To `COc1ccc(CCNc2nc(-c3ccccn3)cs2)cc1OC` belongs 7.57 µM (active); to `O=C(O)CSCc1nc2cccnc2n1C1CCCCC1`, “inactive”. As for `O=C(Nc1ccccc1)C(Cl)C(=O)c1ccccc1` (stereo unspecified), the Potency entry is “inactive”.

With `COc1ccccc1OCc1ccc(C(=O)Nc2cc(OC)c(OC)c(OC)c2)o1`, the Potency entry was “inactive”. As for `NC(N)=Nc1nc2cc([N+](=O)[O-])ccc2o1`, the Potency result was “inactive”. Then `O=c1oc(-c2ccco2)nc2ccccc12`, with 13.5 µM (active). Take `O=c1[nH][nH]cc1C=Nc1cc(Cl)ccc1O`: the Potency is 8.49 µM (active).

With `O=C1NC(=O)/C(=C\c2ccccc2OCc2cccc([N+](=O)[O-])c2)N1`, the Potency entry is “inactive”. Take `Cc1cc(NC(=O)CS(=O)(=O)c2cn(Cc3cccc(Br)c3)c3ccccc23)no1`: the Potency entry was “inactive”. Consider `CCOc1ccc(NC(=O)C2CC(=O)N(CCc3ccc(OC)c(OC)c3)C2)cc1OCC` (stereo unspecified), for which the Potency is 19 µM (active).

For `Cc1ccc(O)c(C(=O)c2cnc3c(c2)c(-c2ccc(F)cc2)c(C#N)c(=O)n3C)c1`, the Potency entry was “inactive”. For `CN(C)c1ccc(C(CNS(=O)(=O)c2ccc(F)c(F)c2)c2c[nH]c3ccccc23)cc1` (stereo unspecified), the Potency entry is “inactive”.

Consider `Cn1c(=O)c2c(ncn2CC(=O)Nc2cccc(S(=O)(=O)Nc3ccccc3F)c2)n(C)c1=O`, for which the Potency was 8.49 µM (active). For the molecule `O=S(=O)(NCCSCc1ccc(Cl)c(Cl)c1)c1ccc2c(c1)OCCO2`, the Potency result is “inactive”. Then `CCN(Cc1cccc(S(=O)(=O)O)c1)c1ccc(C(=C2C=CC(=[N+](CC)Cc3cccc(S(=O)(=O)O)c3)C=C2)c2ccccc2S(=O)(=O)[O-])cc1`, with 12 µM (active); and `COc1ccc(N2CCN(C(c3ccco3)c3sc4nc(C)nn4c3O)CC2)cc1` (stereo unspecified), with “inactive”; and `N#Cc1c2nc3ccccc3nc2n2cc(NC(=O)c3ccc(F)cc3)ccc12`, with 3.79 µM (active). As for `CC(=O)c1cccc(-c2cnc3c(NC=O)cc(-c4ccc(N(C)C)cc4)cn23)c1`, the Potency entry was “inactive”. As for `O=S(=O)(Nc1nccs1)c1ccc(NCc2cc(Br)cc(Br)c2O)cc1`, the Potency is 1.9 µM (active). As to `COc1ccc(-c2csc(-c3ccc(C(=O)O)cc3)n2)cc1`, the Potency result is “inactive”.

For `CCn1ccnc1CNCc1cn(-c2cc(C)ccc2C)nc1-c1ccccc1`, the Potency is 8.49 µM (active).

`COc1ccccc1-n1c(SCC(=O)Nc2cc(C)on2)nc2c(c1=O)SCC2`: the Potency result is “inactive”.

For the molecule `CCOc1ccc(NC(=O)COc2cccc3cccnc23)cc1S(=O)(=O)N1CCCC1`, the Potency was 16.9 µM (active). `COc1cc2c(cc1OC)-c1cc(Nc3ccccc3)nc(=O)n1CC2`: the Potency was 6.75 µM (active).

Consider `O=C(C1CCN(c2nnc(-n3cccc3)s2)CC1)N1CCOCC1`, for which the Potency entry is “inactive”.

On to `NC(=O)c1nn2c(C(F)(F)F)cc(-c3ccccc3)nc2c1Br`, for which the Potency is 10.7 µM (active).

With `COc1ccc(-c2nnc(NC(=O)c3ccc(S(=O)(=O)N(C)CC4CCCO4)cc3)o2)c(OC)c1` (stereo unspecified), the Potency is 16.9 µM (active).

For the molecule `Cc1ccc(S(=O)(=O)NN2C(=O)/C(=C/c3cccc(F)c3)SC2=S)cc1`, the Potency result is “inactive”. To `COc1ccc(NC(=O)c2cc(-c3ccco3)nc3ccccc23)cn1` belongs “inactive”.

On to `CC1CCCCC1Nc1nc2ccc(Cl)cc2n2cnnc12` (stereo unspecified), for which the Potency entry is “inactive”. Regarding `COc1ccc2c(c1)C=C/C2=C\c1ccc(N(C)C)cc1`, the Potency was 6.75 µM (active). In the case of `CNc1nc(-c2ccc3c(c2)CCN3C(=O)c2cccc(F)c2)cs1`, the Potency result is “inactive”. Consider `O=C(NN1C(=O)/C(=C\c2ccc(O)c([N+](=O)[O-])c2)SC1=S)c1ccccc1Cl`, for which the Potency was 12 µM (active). For `COc1ccc(N)cc1-n1c(C)ccc1C`, the Potency entry is “inactive”. On to `CC1CCCN(S(=O)(=O)c2ccc(C(=O)Nc3nnc(-c4ccco4)o3)cc2)C1` (stereo unspecified), for which the Potency result is “inactive”. To `CC(=O)Oc1ccc(N2C(=O)c3cccc4c([N+](=O)[O-])ccc(c34)C2=O)cc1` belongs “inactive”; to `COc1cc(OC)c(OC)cc1/C=C/c1nccc2ccccc12`, 7.57 µM (active); to `N/C(=N\OC(=O)c1ccc2ccccc2c1)c1ccncc1`, “inactive”. To `OC(COc1ccc2cc(Br)ccc2c1)Cn1ccnc1` (stereo unspecified) belongs “inactive”; to `COc1cc(NC(=O)c2cccs2)c(OC)cc1NC(=O)CCC(=O)Nc1ccc2ncccc2c1`, 1.69 µM (active).

Consider `N#Cc1ccc(C(=O)N2CCC3CC2c2cc(-c4ccccc4)ccc23)cc1` (stereo unspecified), for which the Potency result was “inactive”. With `CCOc1ccc(C2C3=C(Nc4nc(N)[nH]c(=O)c42)c2ccccc2C3=O)cc1` (stereo unspecified), the Potency was 2.39 µM (active). To `Cn1cc(SCC(=O)Nc2ccc3c(c2)OCCO3)c2ccccc21` belongs “inactive”; to `Cc1csc(NC(=O)c2cc(=O)[nH]c3ccccc23)n1`, 19 µM (active); to `O=C(Oc1ccc2ccc(=O)oc2c1)c1cccs1`, “inactive”. Take `COc1cc(N)c(Cl)cc1C(=O)N[C@H]1CCN(CCCOc2ccc(F)cc2)C[C@H]1OC`: the Potency entry is “inactive”. `O=C(Cc1ccccc1F)Nc1cccc(S(=O)(=O)N2CCCCC2)c1`: the Potency result is “inactive”. Consider `CN(C)c1ccc2nc3ccc(=[N+](C)C)cc-3sc2c1`, for which the Potency result was “inactive”.

For `Cc1cc2oc(C(=O)N3CCN(Cc4ccccc4)CC3)c(C)c2cc1C`, the Potency entry is “inactive”. To `Cc1nc2ncccn2c1-c1csc(Nc2ccccc2)n1` belongs 2.39 µM (active); to `CSc1cccc(NC(=O)CCCOc2cc(=O)n(C)c3ccccc23)c1`, “inactive”. To `CCOC(=O)c1ccc(NC(=O)c2nc[nH]c2C(=O)N[C@@H](Cc2ccccc2)C(=O)OC(C)(C)C)cc1` belongs “inactive”; to `Cc1ccccc1NC(=O)CSc1ccc(-c2ccccn2)nn1`, 3.79 µM (active); to `COC(=O)c1ccc(NC(=O)CSc2nc(=O)n3cccc(C)c3n2)cc1`, 13.5 µM (active).

Regarding `CC(C)N=c1cc2n(-c3ccc(Cl)cc3)c3ccccc3nc-2cc1Nc1ccc(Cl)cc1`, the Potency was 3.38 µM (active).

In the case of `CC(=O)Nc1ccc(OC(=O)c2cc3cc(Br)ccc3oc2=O)cc1`, the Potency is 6.75 µM (active). `CCC(=O)NC(=S)Nc1ccc(NC(=O)COc2ccc([N+](=O)[O-])cc2)cc1`: the Potency result was “inactive”. To `CCC(=O)NC(c1ccc(OC)c(OC)c1)c1cc(Cl)c2cccnc2c1O` (stereo unspecified) belongs 1.69 µM (active).

As to `CS(=O)(=O)c1ccc(-c2nnc(NC(=O)C3=COCCO3)o2)cc1`, the Potency result is “inactive”. For the molecule `O=S(=O)(Nc1cccc(-c2cn3cccnc3n2)c1)c1ccccc1`, the Potency is 4.26 µM (active). With `O=C(/C=C/c1ccco1)Nc1ccccc1N1CCCC1`, the Potency entry was “inactive”. Take `COc1ccc(-n2c(CN3CCN(c4ccccc4OC)CC3)nc3ccc([N+](=O)[O-])cc3c2=O)c(OC)c1`: the Potency entry was “inactive”. Then `O=C(COC(=O)c1cc(=O)[nH]c2ccccc12)Nc1cccc(S(=O)(=O)N2CCOCC2)c1`, with “inactive”; and `Cc1ccc(NC(=O)c2[nH]cnc2C(=O)NN)cc1`, with 15.1 µM (active); and `O=C(c1cccc(-n2cccc2)c1)N1CCN(S(=O)(=O)c2ccccc2)CC1`, with “inactive”. In the case of `O=C(/C=C/c1ccc(O)c(O)c1)OC(Cc1ccc(O)c(O)c1)C(=O)O` (stereo unspecified), the Potency result is “inactive”. `CC1=CC(C)(C)n2c(O)c(C3=NC(=S)NC3=O)c3cc(OC(=O)c4cccc5ccccc45)cc1c32`: the Potency entry is “inactive”. To `CC1=C(C(=O)N2CCOCC2)CC(CC(=O)NC(c2ccccc2)c2ccccc2)C(=O)N1Cc1ccc(C(C)(C)C)cc1` (stereo unspecified) belongs “inactive”; to `COc1ccc(Cl)cc1NC(=O)CCCn1c(=O)c2cccn2c2cccnc21`, “inactive”; to `CN(C)c1ccc(/C=C2\C=Cc3ccccc32)cc1`, 8.49 µM (active). Take `COc1ccccc1Nc1nc(-c2ccc3c(c2)NC(=O)CO3)cs1`: the Potency entry was “inactive”. Consider `N#Cc1c(=O)c2nc(NCc3ccccc3)ncc2n2ccccc12`, for which the Potency was 4.26 µM (active). Regarding `CC1(C)CC2CC(C)(CN2/C=N/c2sc3c(c2C#N)CC(C)(C)NC3(C)C)C1` (stereo unspecified), the Potency result was “inactive”. Then `S=C(NC1CC1)NC1CCCc2ccccc21` (stereo unspecified), with “inactive”; and `O=c1nc(-c2ccccc2)c2cc(Cl)ccc2[nH]1`, with 13.5 µM (active). Regarding `CCOc1ccc(NC(=O)COc2ccc3c(c2)CCC3)cc1OC`, the Potency result is “inactive”. For the molecule `CCc1nnc(NS(=O)(=O)c2ccc(NCc3cc(Cl)cc(Cl)c3O)cc2)s1`, the Potency was 4.26 µM (active). On to `Brc1ccc(Cn2c(-c3ccc(Br)o3)nc3ccccc32)o1`, for which the Potency entry was “inactive”.

As to `O=C(NCCCO)c1ccc2nc(-c3ccco3)c(-c3ccco3)nc2c1`, the Potency is 5.36 µM (active). In the case of `CC(=O)Nc1ccc(NC(=O)COc2ncnc3ccccc23)cc1`, the Potency entry was “inactive”. As for `COc1ccccc1C(CCNCc1ccc(N(C)C)cc1)c1ccc(OC(C)C)cc1` (stereo unspecified), the Potency was 6.01 µM (active). To `O=C(O)CCN1C(=O)/C(=C/c2ccc(-c3nc4ccccc4s3)o2)SC1=S` belongs 3.01 µM (active). Turning to `COc1cc(C(=O)Nc2cccc(NC(=O)c3cccs3)c2)cc(OC)c1OC`, the Potency entry was “inactive”. `O=c1cc2ncc(-n3cc([N+](=O)[O-])cn3)cn2[nH]1`: the Potency entry is “inactive”.
